Test [1] can be described thus: small molecules captured by biotinylated probe aFSTL3 – biochemical, small-molecule microarray, fluorescence 635/667, stem cell growth factor project, primary screen (AID 1064).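 Further: measures binding of the biotinylated anti-FSTL3 antibody to printed compounds.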 Particulars: higher = more signal.
Test [2] can be described thus: binders from COS7 lysate, DM2A8 probe, primary screen, torsin A project, cell lysate, small-molecule microarray, fluorescence 635/667 (AID 1065). Conditions: higher = more signal, COS7 lysate expressing mutant human TOR1A.
Test [3] is described as follows: small molecules captured by biotinylated probe aFGF2 – biochemical, small-molecule microarray, fluorescence 635/667, stem cell growth factor project, primary screen (AID 1067).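 Further: measures binding of biotinylated aFGF2 protein to printed compounds on slides; z-score merges feature fluorescence and signal-to-noise across triplicate slides.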 Particulars: higher = more signal.
Test [4] can be described thus: small molecules captured by biotinylated probe aFGF10 – biochemical, small-molecule microarray, fluorescence 635/667, stem cell growth factor project, primary screen (AID 1071).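 Further: score merges 667 nm spot intensity and signal to noise from triplicate slides.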 Conditions: higher = more signal.
The target in test [5] is Neurogenic locus notch homolog protein 2 (Homo sapiens) (UniProt Q04721). Put plainly: small molecules binding Notch2 protein – biochemical, small-molecule microarray, 635 nm fluorescence, stem cell growth factors, primary screen (AID 1073). Conditions: higher = more signal.
Chain of Neurogenic locus notch homolog protein 2 (Homo sapiens) (Q04721 whole entry, looked up, canonical isoform): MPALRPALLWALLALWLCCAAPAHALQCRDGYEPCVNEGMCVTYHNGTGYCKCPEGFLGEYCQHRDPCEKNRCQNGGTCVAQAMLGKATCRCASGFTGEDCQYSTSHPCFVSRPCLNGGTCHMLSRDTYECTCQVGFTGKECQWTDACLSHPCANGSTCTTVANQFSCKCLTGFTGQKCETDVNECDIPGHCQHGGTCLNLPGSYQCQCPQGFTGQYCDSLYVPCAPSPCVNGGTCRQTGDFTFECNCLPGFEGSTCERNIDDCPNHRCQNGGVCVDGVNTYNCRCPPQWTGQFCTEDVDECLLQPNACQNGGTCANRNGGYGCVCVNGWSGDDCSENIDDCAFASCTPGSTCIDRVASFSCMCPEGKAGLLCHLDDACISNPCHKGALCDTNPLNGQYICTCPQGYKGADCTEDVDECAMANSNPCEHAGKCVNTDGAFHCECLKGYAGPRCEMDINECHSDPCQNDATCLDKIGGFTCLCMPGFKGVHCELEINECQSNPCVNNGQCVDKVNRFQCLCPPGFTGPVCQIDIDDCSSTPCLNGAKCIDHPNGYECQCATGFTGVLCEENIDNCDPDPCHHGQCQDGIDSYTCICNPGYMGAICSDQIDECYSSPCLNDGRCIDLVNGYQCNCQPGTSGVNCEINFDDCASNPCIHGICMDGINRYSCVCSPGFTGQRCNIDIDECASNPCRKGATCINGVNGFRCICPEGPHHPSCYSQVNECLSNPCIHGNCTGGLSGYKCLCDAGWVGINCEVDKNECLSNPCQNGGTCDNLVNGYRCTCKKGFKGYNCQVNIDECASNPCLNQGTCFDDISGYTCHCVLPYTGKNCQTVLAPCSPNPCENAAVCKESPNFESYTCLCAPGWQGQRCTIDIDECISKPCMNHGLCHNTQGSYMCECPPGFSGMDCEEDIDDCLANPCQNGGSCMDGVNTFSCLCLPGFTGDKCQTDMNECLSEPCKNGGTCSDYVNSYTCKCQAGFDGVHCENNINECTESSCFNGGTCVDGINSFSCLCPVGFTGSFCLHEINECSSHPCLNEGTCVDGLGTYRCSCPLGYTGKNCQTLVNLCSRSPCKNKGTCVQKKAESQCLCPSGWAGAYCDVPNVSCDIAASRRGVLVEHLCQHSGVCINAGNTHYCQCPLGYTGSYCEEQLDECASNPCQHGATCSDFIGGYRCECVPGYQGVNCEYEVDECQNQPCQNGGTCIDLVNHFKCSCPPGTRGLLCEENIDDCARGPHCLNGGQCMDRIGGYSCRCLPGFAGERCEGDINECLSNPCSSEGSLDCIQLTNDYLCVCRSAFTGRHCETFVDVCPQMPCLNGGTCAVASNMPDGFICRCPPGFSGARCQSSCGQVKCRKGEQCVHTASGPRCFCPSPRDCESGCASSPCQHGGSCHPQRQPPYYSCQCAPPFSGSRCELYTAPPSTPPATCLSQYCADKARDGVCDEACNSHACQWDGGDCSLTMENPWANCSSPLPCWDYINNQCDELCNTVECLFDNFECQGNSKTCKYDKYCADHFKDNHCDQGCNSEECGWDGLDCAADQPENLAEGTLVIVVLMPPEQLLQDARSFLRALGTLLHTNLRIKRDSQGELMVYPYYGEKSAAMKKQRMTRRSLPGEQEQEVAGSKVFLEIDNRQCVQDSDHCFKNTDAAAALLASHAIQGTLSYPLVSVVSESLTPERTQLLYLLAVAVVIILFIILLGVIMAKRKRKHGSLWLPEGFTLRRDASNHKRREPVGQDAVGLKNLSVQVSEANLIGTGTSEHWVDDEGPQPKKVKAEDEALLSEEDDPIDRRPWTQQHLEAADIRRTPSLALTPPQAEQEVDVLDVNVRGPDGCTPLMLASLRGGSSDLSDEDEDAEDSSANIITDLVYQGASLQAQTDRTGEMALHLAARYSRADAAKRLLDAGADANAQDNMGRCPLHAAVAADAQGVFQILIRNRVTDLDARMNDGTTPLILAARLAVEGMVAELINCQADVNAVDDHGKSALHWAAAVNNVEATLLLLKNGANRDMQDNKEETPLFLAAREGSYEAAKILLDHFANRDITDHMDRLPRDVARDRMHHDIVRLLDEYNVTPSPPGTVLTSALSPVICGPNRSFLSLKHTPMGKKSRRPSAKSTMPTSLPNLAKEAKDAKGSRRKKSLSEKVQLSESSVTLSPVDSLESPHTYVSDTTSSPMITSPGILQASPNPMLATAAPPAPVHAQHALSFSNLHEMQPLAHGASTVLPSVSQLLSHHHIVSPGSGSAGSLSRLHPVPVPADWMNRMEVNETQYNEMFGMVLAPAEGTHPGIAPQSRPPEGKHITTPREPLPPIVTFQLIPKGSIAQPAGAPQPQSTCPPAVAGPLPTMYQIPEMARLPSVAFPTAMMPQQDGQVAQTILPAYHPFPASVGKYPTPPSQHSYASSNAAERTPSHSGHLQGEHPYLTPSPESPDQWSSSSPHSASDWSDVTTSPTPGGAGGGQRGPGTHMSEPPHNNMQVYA
Test [6] concerns the target Pro-neuregulin-1, membrane-bound isoform (Homo sapiens) (UniProt Q02297). As to the kind of experiment: small molecules binding neuregulin-1 protein – biochemical, small-molecule microarray, fluorescence 635/667, psychiatric disease protein project, primary screen (AID 1075).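 Further: score combines 667 nm spot fluorescence with signal to noise.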 Conditions: NRG1 binding, 635 nm fluorescence, higher = more signal.
Test [7] relates to Neuregulin-1 EGF-like domain. As to the kind of experiment: small molecules binding NRG1 EGF domain – biochemical, small-molecule microarray, 635 nm fluorescence, primary screen (AID 1081).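 Further: binding of the protein to compounds printed on small-molecule microarray slides.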 Particulars: higher = more signal.
Test [8] in a line: FRG1 expression reporter modulators in myotubes – cell-based, C2C12 myotubes, firefly/Renilla luciferase, luminescence, FRG1 inhibition for FSHD, primary screen (AID 1084). Particulars: FRG1 promoter luciferase, higher = more signal, called active from +8 up or from −8 down.
Test [9] is described as follows: small molecules captured by biotinylated probe aFST – biochemical, small-molecule microarray, fluorescence 635/667, stem cell growth factor project, primary screen (AID 1086).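 Further: score merges 667 nm fluorescence with signal-to-noise of each printed compound spot.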 Conditions: higher = more signal.
Test [10] in a line: binders of probe aHhip on microarray, primary screen, stem cell growth factor project, biochemical, small-molecule microarray, fluorescence 635/667 (AID 1087).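 Further: score merges spot fluorescence at 667nm with spot signal to noise ratio.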 Particulars: higher = more signal.
Test [11] has as its system PRMT1 (protein arginine N-methyltransferase 1). Put plainly: small molecules binding arginine methyltransferase PRMT1 – biochemical, small-molecule microarray, 635 nm fluorescence, primary screen (AID 1088).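 Further: binding of Prmt1 protein to compounds spotted on small-molecule microarray slides.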 Conditions: higher = more signal.
Test [12] can be described thus: growth effects on S. cerevisiae YJM789 – YJM789 clinical isolate, OD600, 24 h, basal, primary screen (AID 1089).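 Further: growth of clinical yeast isolate S. cerevisiae YJM 789 seeded 1000 cells per well; test concentration not given here.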 Particulars: higher = more signal, called active from +8 up or from −8 down.
Test [13] is described as follows: S. pombe growth modifiers, basal conditions – strain 972, OD600, 24 h, no modulator, primary screen (AID 1090).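 Further: basal condition with compound alone and no growth modifier present; test concentration not given here.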 Conditions: S. pombe 972 growth, higher = more signal, called active from +8 up or from −8 down.
The nature of test [14]: budding yeast growth modifiers under rapamycin – strain BY4716, OD600, 96 h, primary screen (AID 1091). Further: test concentration not given here. Conditions: S. cerevisiae BY4716 + rapamycin, higher = more signal, called active from +8 up or from −8 down.
Test [15] concerns the target Torsin-1A-interacting protein 2 (Homo sapiens) (UniProt Q8NFQ8). Put plainly: small molecules binding lysate-expressed LULL1 – cell lysate, human LULL1 lysate, 635/667 nm fluorescence, primary screen (AID 1092).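 Further: probe is lysate of COS7 cells overexpressing human LULL1; score merges per-feature 667 nm fluorescence with signal-to-noise.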 Conditions: small-molecule microarray, hLULL1 lysate binding, 635 nm fluorescence; higher = more signal.
The nature of test [16]: optical density change of DRC41 E. coli – strain DRC41, OD650, 24 h, E. coli filamentation project, primary screen (AID 1093).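 Further: MC1000 strain lacking acrAB efflux and sulA so SOS filamentation is blocked; test concentration not given here.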 Particulars: E. coli DRC41 growth, higher = more signal, called active from +8 up or from −8 down.
Test [17] can be described thus: probe aLefty2 binding to arrayed compounds – biochemical, biotinylated probe, 635/667 nm fluorescence, primary screen (AID 1094).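 Further: score merges spot fluorescence near 667 nm with spot signal-to-noise ratio.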 Conditions: small-molecule microarray, higher = more signal.
Test [18] deals with Noggin (protein binding on small-molecule microarray). Put plainly: small molecules binding Noggin protein – biochemical, 635/667 nm fluorescence, primary screen (AID 1095).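 Further: score merges 667 nm feature fluorescence with signal to noise over triplicate slides.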 Particulars: 635 nm fluorescence, higher = more signal.
The target in test [19] is Neurogenic locus notch homolog protein 3 (Homo sapiens) (UniProt Q9UM47). As to the kind of experiment: small molecules binding NOTCH3 protein – biochemical, 635/667 nm fluorescence, primary screen (AID 1096). Particulars: small-molecule microarray, 635 nm fluorescence, higher = more signal.
The nature of test [20]: probe aEGFR binding to arrayed compounds – biochemical, biotinylated probe, 635/667 nm fluorescence, primary screen (AID 1097).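 Further: probe is a biotinylated anti-EGFR antibody binding compounds printed on slides; score combines fluorescence near 667 nm and signal to noise of each spot.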 Particulars: small-molecule microarray, higher = more signal.

For six compounds, composite z-score and z-score results are on record in PubChem BioAssay.

The source made the active and inactive calls.

Chain of Pro-neuregulin-1, membrane-bound isoform (Homo sapiens) (Q02297 whole entry, looked up, the tested form may be a part, canonical isoform): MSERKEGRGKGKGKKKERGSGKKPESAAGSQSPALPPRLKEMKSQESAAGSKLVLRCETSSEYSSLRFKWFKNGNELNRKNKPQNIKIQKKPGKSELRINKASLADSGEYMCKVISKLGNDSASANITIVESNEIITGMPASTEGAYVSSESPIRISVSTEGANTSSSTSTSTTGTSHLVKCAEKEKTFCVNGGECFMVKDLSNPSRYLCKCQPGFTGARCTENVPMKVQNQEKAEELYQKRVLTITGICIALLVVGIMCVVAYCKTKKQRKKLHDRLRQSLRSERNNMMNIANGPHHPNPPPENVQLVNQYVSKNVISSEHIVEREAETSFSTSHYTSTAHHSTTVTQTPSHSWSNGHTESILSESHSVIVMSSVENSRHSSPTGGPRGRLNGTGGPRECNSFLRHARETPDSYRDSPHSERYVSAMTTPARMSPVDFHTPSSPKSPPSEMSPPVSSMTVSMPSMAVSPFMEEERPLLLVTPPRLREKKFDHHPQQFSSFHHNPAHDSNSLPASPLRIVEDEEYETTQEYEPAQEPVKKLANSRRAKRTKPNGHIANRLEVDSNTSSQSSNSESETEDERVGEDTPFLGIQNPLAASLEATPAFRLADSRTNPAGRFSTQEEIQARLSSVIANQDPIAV
Chain of Torsin-1A-interacting protein 2 (Homo sapiens) (Q8NFQ8 whole entry, looked up): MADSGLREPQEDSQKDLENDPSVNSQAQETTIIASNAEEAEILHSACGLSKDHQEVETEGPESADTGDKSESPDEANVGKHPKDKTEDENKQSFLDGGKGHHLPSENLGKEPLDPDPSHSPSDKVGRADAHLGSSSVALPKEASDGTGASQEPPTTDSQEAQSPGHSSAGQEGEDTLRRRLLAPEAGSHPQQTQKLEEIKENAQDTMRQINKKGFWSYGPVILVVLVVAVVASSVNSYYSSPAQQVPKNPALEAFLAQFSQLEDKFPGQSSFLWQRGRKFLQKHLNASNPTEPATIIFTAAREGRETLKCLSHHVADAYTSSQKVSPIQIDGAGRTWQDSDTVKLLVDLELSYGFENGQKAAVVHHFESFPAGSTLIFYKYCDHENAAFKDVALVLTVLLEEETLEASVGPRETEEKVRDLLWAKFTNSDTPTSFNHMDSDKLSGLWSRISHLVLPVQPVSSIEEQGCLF

For `COCCOC(=O)N1C(=O)[C@@]2(c3cc(C#CCCO)ccc31)[C@H](c1ccc(O)cc1)N1[C@H](c3ccccc3)[C@H](c3ccccc3)OC(=O)[C@H]1[C@@H]2C(=O)N1CCCCCCC1`, the composite z-score was 2.58 in [1]; 1.07 in test [2]; 0.2 in test [3]; 1.04 in [4]; 1.33 in test [5]; 0.853 in test [6]. Besides, the composite z-score worked out at 1.14 in [7]; 2 in [9]; 0.7 in test [10]; 1.54 in test [11]; 2.86 in test [15]; 0.947 in test [17]. Further, the composite z-score was 1.29 in [18], 0.991 in test [19] and 0.335 in test [20]. Further, the z-score in test [8] is -0.73 (inactive); in [12] it was 0.616 (inactive); in [13] it was 0.948 (inactive); in test [14], 0.563 (inactive); in test [16] it was -0.16 (inactive).

As to `O=C(NCc1ccccc1)[C@@H]1c2ccccc2C(=O)N(Cc2cc(F)cc(C(F)(F)F)c2)[C@H]1c1ccc(CO)cc1`, the composite z-score is -0.307 in [1]; 0.582 in test [2]; -0.0598 in test [3]; 0.0655 in test [4]; 0.558 in [5]; 0.393 in test [6]. Further, the composite z-score in test [7] was 1.32; in test [9], 0.0906; in test [10], -0.179; in test [11] it was 1.49; in test [15], 2.82; in test [17] it was -0.103. In addition, the composite z-score in test [18] came out at 0.561; in test [19], 0.791; in test [20] it was 0.021. Further, the z-score was -1.67 (inactive) in test [8]; 0.314 (inactive) in [12]; 0.252 (inactive) in [13]; -0.319 (inactive) in test [14]; 0.387 (inactive) in [16].

With `CCOC1=C2C(c3ccc(C)cc3)N(S(=O)(=O)c3ccc(C)cc3)CC2n2c(=O)n(-c3ccccc3)c(=O)n2C1` (stereo not given), the composite z-score in [1] was -0.19; in [2] it was 0.475; in test [3] it was 0.0876; in test [4] it was 0.94; in test [5], 1.55; in [6], 1.13. Besides, the composite z-score in [7] was 0.0031; in test [9] it was 0.701; in test [10], -0.26; in test [11], 1.41; in [15], 2.89; in [17], 0.152. The values for the composite z-score in [18], in [19] and in test [20] were 0.351, 1.08 and 0.0201, respectively. The z-score was -3.93 (inactive) in test [8]; -0.281 (inactive) in test [12]; 0.401 (inactive) in test [13]; 1.73 (inactive) in test [14]; -0.278 (inactive) in test [16].

On to `C=C(C(=O)CC[C@@H](OC(=O)c1cccnc1)c1ccc(OCCO)cc1)C(C)C`, for which the composite z-score in test [1] is -0.408; in test [2], -0.294; in test [3], -0.113; in test [4] it was 1.27; in [5] it was -0.121; in test [6], 0.739. Besides, the composite z-score in test [7] was 1.06; in [9] it was 0.128; in test [10], -0.0994; in [11] it was 1.57; in test [15], 0.111; in [17], -0.209. Besides, the composite z-score in test [18] was 1.58; in test [19], 0.344; in [20] it was -0.0972. In addition, the z-score in [8] was -2.68 (inactive); in test [12], -24.3 (active); in [13], -20.5 (active); in [14], -4.75 (inactive); in [16], -0.808 (inactive).

Regarding `COc1ccccc1CN1C(=O)c2ccccc2[C@](Cc2ccccc2I)(C(=O)NC2CC2)[C@@H]1c1ccc(CO)cc1`, the composite z-score is -0.532 in test [1]; 0.46 in test [2]; 0.0673 in [3]; 0.531 in test [4]; 1.32 in [5]; 0.949 in [6]. Further, the composite z-score in test [7] is 1.42; in test [9] it was 0.653; in test [10], 0.136; in test [11], 1.54; in test [15] it was 3.3; in test [17], -0.117. The composite z-score is 1.1 in test [18], 1.06 in test [19] and -0.0897 in test [20]. For the same compound, the z-score was -2.86 (inactive) in test [8]; -0.357 (inactive) in test [12]; 0.642 (inactive) in test [13]; 2.01 (inactive) in test [14]; 0.199 (inactive) in test [16].

As for `C#C[C@H]1Oc2ccccc2S(=O)(=O)N2CCC[C@@H]12`, the composite z-score was 0.246 in test [1]; 0.321 in test [2]; -0.116 in [3]; -0.223 in [4]; -0.564 in test [5]; -0.671 in [6]. Also, the composite z-score was -0.344 in test [7]; 0.0511 in [9]; 0.0373 in test [10]; -0.513 in test [11]; -0.607 in test [15]; -0.0804 in test [17]. Further, the composite z-score in test [18] was 0.636; in test [19] it was -0.226; in [20], -0.0564. The z-score in test [8] was -0.316 (inactive); in test [12], -0.346 (inactive); in test [13], -0.133 (inactive); in test [14], -1.55 (inactive); in [16] it was -0.738 (inactive).
